Results reported in the supplement of paper PMC10849652.
The full data set covers some 7,900 targets. This sample favours those with a hit. About 0.6% of all pairs of compound and target were hits. Unmarked numbers belong to inactive results.

Key:
Experiment in all cases: log2 fold change, soluble protein after heating vs DMSO (PISA); higher = thermal stabilisation; K562 cells, 10 uM, 30 min; active = over 0.2 and 3.5 SD of the protein, either way, in both replicates (recomputed)
erlotinib = compound: C#Cc1cccc(Nc2ncnc3cc(OCCOC)c(OCCOC)cc23)c1 [erlotinib]
In short: (§1)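 K562 cells at 2×10^6 cells/mL were treated with 10 μM compound for 30 min. Aliquots were heated for 3 min across 48°C-58°C, pooled, and extracted in PBS with 0.5% NP-40 at 4°C; soluble protein was the supernatant after 21,000xg for 90 min. Soluble protein was quantified by TMTpro 16plex LC-MS/MS with channel sums equalised, and reported as log2 fold change in thermal stability against DMSO controls, with values from duplicates.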

[1] = compound: C/C(=N\NC(=O)C1=CC(=CC=C1)S(=O)(=O)N2CCOCC2)/C3=C(C=CC(=C3)Cl)O
In short: as §1

[2] = compound: C1=CC(=C(C=C1Cl)C2=NC3=NC=CN=C3C(=N2)NC4=CC=NC=C4)F
In short: as §1

[3] = compound: C1=CC(=CC=C1C2=NC3=C(N2)C=C(C=C3)C(=O)N)OC4=CC=C(C=C4)Cl
In short: as §1

[4] = compound: C1=CC2=C(C=CC(=C2)/C=C\3/C(=O)NC(=NCC4=CC=CS4)S3)N=C1
In short: as §1

[5] = compound: C1=CC2=NC=CN=C2C=C1/C=C/3\C(=O)NC(=O)S3
In short: as §1

[6] = compound: C1=CC=C(C=C1)C2=NC(=C(N2)C3=CC=NC=C3)C4=CC(=C(C=C4)Cl)O
In short: as §1

[7] = compound: C1=CC=C2C(=C1)C3=NNC4=CC=CC(=C43)C2=O
In short: as §1

[8] = compound: C1CCN(C1)C(=O)NC2=CC=CC(=C2)NC3=NC=C(C(=N3)NCCC4=CN=CN4)Br
In short: as §1

[9] = compound: C1CN(CCC1(CC2=CC=C(C=C2)Cl)N)C3=NC=NC4=C3C=CN4
In short: as §1

Sequence of UniProt Q9BWF3 (Q9BWF3 whole entry, looked up): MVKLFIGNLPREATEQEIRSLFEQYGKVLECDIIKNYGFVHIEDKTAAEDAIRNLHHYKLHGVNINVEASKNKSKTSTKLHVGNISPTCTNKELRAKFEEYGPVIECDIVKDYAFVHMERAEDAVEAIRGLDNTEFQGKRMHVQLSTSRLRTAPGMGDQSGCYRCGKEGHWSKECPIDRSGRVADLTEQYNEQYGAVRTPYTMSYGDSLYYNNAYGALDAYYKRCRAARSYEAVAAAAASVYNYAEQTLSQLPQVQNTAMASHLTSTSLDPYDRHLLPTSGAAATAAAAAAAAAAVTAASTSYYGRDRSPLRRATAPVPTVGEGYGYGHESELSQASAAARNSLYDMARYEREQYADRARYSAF
Sequence of UniProt Q01974 (Q01974 whole entry, looked up): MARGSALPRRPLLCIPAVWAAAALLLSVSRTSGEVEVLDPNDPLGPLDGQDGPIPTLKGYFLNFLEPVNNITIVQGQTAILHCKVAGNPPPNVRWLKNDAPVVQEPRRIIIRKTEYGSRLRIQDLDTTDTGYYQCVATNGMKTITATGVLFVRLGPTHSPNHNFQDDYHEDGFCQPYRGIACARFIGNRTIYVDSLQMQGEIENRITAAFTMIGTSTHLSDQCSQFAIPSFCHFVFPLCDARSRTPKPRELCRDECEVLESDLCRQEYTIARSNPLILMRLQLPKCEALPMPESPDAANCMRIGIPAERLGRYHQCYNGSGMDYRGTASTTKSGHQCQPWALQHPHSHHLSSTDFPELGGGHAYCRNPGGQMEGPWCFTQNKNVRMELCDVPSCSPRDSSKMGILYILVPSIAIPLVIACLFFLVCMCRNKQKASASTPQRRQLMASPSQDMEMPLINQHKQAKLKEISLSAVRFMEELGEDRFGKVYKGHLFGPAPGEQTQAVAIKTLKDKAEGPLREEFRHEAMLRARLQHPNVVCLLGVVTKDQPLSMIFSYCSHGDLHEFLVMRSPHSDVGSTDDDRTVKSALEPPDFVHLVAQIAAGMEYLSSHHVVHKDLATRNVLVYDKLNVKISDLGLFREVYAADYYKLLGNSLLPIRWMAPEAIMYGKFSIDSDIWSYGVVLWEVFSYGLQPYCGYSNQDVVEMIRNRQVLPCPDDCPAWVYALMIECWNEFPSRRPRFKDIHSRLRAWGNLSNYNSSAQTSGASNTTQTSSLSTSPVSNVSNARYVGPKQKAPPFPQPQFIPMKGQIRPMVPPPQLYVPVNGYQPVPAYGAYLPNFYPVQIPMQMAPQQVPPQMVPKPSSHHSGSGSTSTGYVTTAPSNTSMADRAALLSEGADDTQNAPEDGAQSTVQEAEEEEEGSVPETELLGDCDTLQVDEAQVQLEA
Sequence of UniProt Q7Z6E9 (Q7Z6E9 whole entry, looked up): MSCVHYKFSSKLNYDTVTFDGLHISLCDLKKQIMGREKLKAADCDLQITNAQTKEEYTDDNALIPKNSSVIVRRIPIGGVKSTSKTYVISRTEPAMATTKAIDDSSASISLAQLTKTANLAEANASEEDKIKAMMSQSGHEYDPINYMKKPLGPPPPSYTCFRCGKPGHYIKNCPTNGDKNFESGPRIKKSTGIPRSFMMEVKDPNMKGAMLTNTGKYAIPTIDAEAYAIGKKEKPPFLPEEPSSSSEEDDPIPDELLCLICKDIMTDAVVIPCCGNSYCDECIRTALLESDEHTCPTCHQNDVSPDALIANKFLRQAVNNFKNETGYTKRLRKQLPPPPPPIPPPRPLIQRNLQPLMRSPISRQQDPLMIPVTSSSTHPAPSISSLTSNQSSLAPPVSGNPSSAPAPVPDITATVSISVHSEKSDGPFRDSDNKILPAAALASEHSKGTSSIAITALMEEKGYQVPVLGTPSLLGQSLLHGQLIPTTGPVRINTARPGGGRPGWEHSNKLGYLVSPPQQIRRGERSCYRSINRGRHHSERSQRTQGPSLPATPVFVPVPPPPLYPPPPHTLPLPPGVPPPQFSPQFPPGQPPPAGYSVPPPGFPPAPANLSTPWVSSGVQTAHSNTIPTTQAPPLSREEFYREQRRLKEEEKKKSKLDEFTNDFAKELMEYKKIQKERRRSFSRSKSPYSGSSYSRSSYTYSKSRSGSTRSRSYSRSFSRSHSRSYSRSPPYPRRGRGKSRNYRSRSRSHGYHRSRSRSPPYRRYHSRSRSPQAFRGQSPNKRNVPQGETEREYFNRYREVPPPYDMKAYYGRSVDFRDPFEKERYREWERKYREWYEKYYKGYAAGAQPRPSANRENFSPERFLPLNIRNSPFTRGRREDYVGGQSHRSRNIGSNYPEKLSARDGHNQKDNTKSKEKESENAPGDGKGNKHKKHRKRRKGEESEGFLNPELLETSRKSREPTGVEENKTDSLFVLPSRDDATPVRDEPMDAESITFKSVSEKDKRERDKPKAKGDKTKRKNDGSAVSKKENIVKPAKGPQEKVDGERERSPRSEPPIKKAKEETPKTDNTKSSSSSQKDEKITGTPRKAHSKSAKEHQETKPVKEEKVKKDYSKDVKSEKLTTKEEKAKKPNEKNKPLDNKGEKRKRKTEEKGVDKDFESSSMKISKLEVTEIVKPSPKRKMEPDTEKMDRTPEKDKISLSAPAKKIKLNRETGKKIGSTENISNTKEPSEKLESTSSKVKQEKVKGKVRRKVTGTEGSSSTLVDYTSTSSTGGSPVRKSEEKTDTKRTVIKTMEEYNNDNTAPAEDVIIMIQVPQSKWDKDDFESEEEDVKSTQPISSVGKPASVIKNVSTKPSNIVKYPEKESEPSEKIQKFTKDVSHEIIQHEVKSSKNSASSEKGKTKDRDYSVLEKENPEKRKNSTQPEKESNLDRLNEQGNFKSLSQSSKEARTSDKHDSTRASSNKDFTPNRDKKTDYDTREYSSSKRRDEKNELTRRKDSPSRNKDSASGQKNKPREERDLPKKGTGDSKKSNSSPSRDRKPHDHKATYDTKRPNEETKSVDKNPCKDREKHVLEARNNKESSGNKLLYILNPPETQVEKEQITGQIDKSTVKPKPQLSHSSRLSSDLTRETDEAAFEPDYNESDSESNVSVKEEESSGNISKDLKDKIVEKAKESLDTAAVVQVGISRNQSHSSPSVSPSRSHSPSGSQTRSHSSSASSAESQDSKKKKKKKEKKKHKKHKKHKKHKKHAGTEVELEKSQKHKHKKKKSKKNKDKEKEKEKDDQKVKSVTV
Sequence of UniProt O43665 (O43665 whole entry, looked up): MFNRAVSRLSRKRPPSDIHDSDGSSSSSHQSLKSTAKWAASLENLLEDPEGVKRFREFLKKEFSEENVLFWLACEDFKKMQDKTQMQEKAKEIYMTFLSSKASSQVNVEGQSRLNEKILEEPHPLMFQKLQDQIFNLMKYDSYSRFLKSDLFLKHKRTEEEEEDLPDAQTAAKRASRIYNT
Sequence of UniProt Q8IZQ5 (Q8IZQ5 whole entry, looked up): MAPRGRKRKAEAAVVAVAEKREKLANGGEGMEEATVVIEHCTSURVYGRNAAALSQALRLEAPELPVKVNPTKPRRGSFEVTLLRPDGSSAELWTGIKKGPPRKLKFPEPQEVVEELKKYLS
Sequence of UniProt P58004 (P58004 whole entry, looked up): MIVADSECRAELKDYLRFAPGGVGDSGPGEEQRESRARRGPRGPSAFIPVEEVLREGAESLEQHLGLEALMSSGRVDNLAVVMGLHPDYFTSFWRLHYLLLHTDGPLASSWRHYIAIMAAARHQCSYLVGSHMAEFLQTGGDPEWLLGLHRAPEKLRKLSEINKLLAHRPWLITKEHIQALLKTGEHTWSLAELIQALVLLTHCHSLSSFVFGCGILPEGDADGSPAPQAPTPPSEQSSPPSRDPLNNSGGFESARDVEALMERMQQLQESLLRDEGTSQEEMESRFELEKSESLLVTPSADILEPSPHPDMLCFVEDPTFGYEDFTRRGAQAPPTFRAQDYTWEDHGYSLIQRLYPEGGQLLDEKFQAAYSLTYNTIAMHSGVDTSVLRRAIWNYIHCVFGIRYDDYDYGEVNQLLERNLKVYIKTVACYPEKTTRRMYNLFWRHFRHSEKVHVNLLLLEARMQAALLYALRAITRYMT
Sequence of UniProt Q86TU7 (Q86TU7 whole entry, looked up): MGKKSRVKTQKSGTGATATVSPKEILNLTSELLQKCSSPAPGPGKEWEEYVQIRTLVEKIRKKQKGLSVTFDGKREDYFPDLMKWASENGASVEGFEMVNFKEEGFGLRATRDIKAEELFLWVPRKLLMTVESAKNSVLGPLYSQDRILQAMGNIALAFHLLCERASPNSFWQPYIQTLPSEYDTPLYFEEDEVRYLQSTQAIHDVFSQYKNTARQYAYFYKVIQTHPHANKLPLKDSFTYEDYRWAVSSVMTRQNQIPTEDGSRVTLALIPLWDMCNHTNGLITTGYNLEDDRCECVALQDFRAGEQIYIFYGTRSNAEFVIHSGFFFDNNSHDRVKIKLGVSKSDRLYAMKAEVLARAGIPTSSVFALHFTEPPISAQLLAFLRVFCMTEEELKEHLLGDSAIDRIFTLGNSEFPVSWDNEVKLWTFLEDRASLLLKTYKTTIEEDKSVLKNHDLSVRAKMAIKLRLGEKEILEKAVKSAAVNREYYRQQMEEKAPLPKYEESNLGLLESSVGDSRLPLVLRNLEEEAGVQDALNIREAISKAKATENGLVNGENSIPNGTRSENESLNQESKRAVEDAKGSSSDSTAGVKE
Sequence of UniProt Q9NRX5 (Q9NRX5 whole entry, looked up): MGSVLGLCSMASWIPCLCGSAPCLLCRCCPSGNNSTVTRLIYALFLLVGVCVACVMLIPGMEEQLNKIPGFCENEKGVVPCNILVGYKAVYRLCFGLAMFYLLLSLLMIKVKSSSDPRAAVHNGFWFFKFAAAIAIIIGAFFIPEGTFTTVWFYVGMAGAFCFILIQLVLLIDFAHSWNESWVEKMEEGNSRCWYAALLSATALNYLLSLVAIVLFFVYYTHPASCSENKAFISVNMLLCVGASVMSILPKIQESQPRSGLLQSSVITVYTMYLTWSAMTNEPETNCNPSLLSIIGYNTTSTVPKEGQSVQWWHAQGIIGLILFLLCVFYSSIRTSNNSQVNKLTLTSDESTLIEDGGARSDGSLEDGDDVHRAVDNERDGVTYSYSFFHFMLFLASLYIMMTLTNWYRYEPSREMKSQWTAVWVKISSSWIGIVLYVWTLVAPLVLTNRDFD

Row | Target | log2 fold change (erlotinib) | log2 fold change [1] | log2 fold change [2] | log2 fold change [3] | log2 fold change [4] | log2 fold change [5] | log2 fold change [6] | log2 fold change [7] | log2 fold change [8] | log2 fold change [9]
1 | SERINC1 (UniProt Q9NRX5) | -0.034 | -0.023 | -0.006 | 0.096 | -0.026 | 0.085 | 0.018 | 0.149 | 0.115 | -0.031
2 | RPA1 (UniProt P27694) | 0.003 | 0.07 | 0.147 | 0.008 | -0.005 | 0.003 | 0.027 | 0.075 | -0.013 | -0.021
3 | SGPL1 (UniProt O95470) | -0.038 | -0.019 | -0.088 | -0.047 | 0.05 | -0.029 | 0.01 | -0.001 | -0.035 | -0.145
4 | RAB5C isoform 2 (UniProt P51148) | 0 | 0.042 | 0.066 | 0.015 | -0.083 | 0.014 | 0.012 | 0.015 | -0.003 | 0.043
5 | RPS25 (UniProt P62851) | -0.083 | -0.071 | -0.276 | 0.077 | -0.075 | -0.091 | -0.067 | 0.033 | 0.061 | -0.141
6 | RPS14 (UniProt P62263) | -0.166 | -0.077 | -0.124 | 0.027 | -0.149 | -0.04 | 0.039 | 0.045 | 0.031 | -0.126
7 | SDHAF2 (UniProt Q9NX18) | -0.021 | 0.304 (active) | 0.083 | 0.018 | -0.102 | 0.051 | -0.035 | 0.114 | 0.068 | -0.091
8 | RAC3 (UniProt P60763) | 0.05 | -0.016 | 0.029 | -0.042 | 0.009 | 0.02 | -0.009 | -0.09 | -0.007 | 0.005
9 | RBM4 (UniProt Q9BWF3) | 0.02 | 0 | -0.102 | 0.011 | -0.012 | 0.054 | -0.041 | -0.035 | 0.012 | -0.009
10 | SESN2 (UniProt P58004) | 0.154 | 0.108 | -0.039 | -0.003 | 0.016 | 0.007 | -0.009 | -0.008 | -0.041 | -0.109
11 | SETMAR (UniProt Q53H47) | 0.004 | -0.044 | 0.046 | -0.018 | 0.133 | -0.029 | -0.01 | 0.008 | -0.031 | -0.248
12 | SENP6 (UniProt Q9GZR1) | 0.028 | 0.033 | 0.237 (active) | -0.049 | -0.029 | 0.08 | -0.011 | -0.078 | -0.061 | 0.049
13 | SLC18B1 (UniProt Q6NT16) | -0.011 | -0.09 | 0.067 | 0.06 | 0.108 | 0 | 0.12 | 0.002 | -0.037 | 0.081
14 | RPS15 (UniProt P62841) | -0.173 | -0.259 | -0.208 | 0.016 | 0.028 | -0.092 | 0.036 | -0.131 | 0.188 | -0.138
15 | RPP25L (UniProt Q8N5L8) | 0.274 (active) | -0.004 | -0.029 | 0.031 | -0.001 | 0.041 | 0.014 | -0.065 | 0.01 | 0.01
16 | RAB33B (UniProt Q9H082) | 0.059 | 0.031 | 0.028 | -0.029 | -0.08 | -0.012 | -0.079 | 0.025 | -0.016 | 0.118
17 | RBBP6 (UniProt Q7Z6E9) | -0.01 | 0.005 | 0.014 | -0.034 | -0.037 | 0 | 0.025 | -0.005 | -0.067 | 0.003
18 | SERPINA7 (UniProt P05543) | -0.118 | -0.1 | -0.024 | 0.091 | 0.15 | -0.111 | -0.004 | -0.072 | 0.164 | 0.272
19 | RAB3GAP2 (UniProt Q9H2M9) | 0.068 | 0.083 | -0.043 | -0.058 | 0.035 | -0.011 | -0.025 | 0.004 | -0.068 | -0.018
20 | SEPTIN5 (UniProt Q99719) | 0.009 | 0.014 | 0.021 | 0.006 | 0.004 | 0.019 | -0.011 | 0.015 | -0.012 | 0.039
21 | RNF167 (UniProt Q9H6Y7) | -0.133 | -0.073 | -0.069 | 0.052 | 0.025 | 0.025 | -0.004 | -0.07 | -0.018 | -0.009
22 | ROR2 (UniProt Q01974) | -0.045 | 0.058 | 0.01 | 0.023 | 0.02 | 0.011 | 0.076 | -0.024 | -0.041 | -0.001
23 | SLC12A9 (UniProt Q9BXP2) | 0.023 | 0.03 | 0.039 | -0.013 | -0.04 | 0.021 | 0.016 | -0.015 | -0.019 | -0.012
24 | SETD3 (UniProt Q86TU7) | 0.01 | -0.007 | 0.04 | 0.009 | 0.06 | 0.002 | 0.031 | 0.004 | -0.015 | 0.044
25 | RAB3IL1 (UniProt Q8TBN0) | -0.007 | -0.007 | 0.057 | 0.005 | 0.019 | 0.019 | -0.02 | -0.039 | -0.004 | -0.013
26 | RNPS1 (UniProt Q15287) | 0.008 | 0.194 | 0.06 | 0.053 | 0.164 | 0.013 | -0.022 | -0.319 | 0.048 | -0.118
27 | RGS10 (UniProt O43665) | -0.044 | 0.048 | 0.076 | 0.009 | -0.03 | 0.002 | 0.073 | -0.015 | -0.069 | 0.036
28 | RPS18 (UniProt P62269) | -0.126 | -0.088 | -0.211 | 0.039 | -0.037 | -0.089 | -0.024 | 0 | 0.097 | -0.144
29 | RPS27A (UniProt P62979) | -0.246 | -0.143 | -0.207 | 0.016 | -0.136 | -0.033 | 0.004 | -0.062 | 0.111 | -0.098
30 | SELENOH (UniProt Q8IZQ5) | 0.032 | 0.013 | -0.013 | -0.003 | -0.297 (active) | -0.002 | 0.034 | 0.003 | -0.052 | 0.032
